Our source for the composite z-score, composite Z-score and z-score values is PubChem BioAssay.

The target in experiment [1] is Albumin (Bos taurus) (UniProt P02769). In words: compounds binding labelled BSA control protein – biochemical, small-molecule microarray, Alexa647 label, 635/667 nm fluorescence, artefact control for SMM control protein annotation, profiling panel (AID 1118).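 Note: score merges 667 nm emission intensity and signal-to-noise per printed compound spot.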 To be noted: BSA-A647 binding, fluorescence 635 nm, higher = more signal.
Albumin (Bos taurus), sequence (P02769 whole entry, looked up): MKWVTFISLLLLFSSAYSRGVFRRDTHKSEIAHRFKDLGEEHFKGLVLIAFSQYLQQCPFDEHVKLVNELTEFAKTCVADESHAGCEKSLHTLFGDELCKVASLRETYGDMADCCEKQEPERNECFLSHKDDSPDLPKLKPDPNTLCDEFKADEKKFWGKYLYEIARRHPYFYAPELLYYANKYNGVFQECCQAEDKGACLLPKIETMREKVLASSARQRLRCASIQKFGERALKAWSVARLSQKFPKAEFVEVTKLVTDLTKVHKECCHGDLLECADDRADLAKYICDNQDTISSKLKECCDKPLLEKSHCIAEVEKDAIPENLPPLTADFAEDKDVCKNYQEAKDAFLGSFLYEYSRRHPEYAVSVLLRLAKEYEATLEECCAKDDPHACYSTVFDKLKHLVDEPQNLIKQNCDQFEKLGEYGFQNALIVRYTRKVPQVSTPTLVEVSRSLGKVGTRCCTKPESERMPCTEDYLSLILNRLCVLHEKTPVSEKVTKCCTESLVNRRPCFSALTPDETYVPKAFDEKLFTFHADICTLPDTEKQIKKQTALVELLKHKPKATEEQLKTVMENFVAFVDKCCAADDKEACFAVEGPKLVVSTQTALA
Experiment [2] can be described thus: probe aXIP binding to arrayed compounds – biochemical, NeuroSMM set, 635/667 nm fluorescence, primary screen (AID 1119).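 Note: probe is the protein aXip251-270 applied at 1 µg/mL to compound-printed slides; binding of probe to printed compounds measured as 667 nm fluorescence plus signal to noise.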 Particulars: small-molecule microarray, higher = more signal, called active from +8 up or from −8 down.
Experiment [3] in a line: probe aNOTCH3 binding on compound microarray – biochemical, small-molecule microarray, 635/667 nm fluorescence, primary screen (AID 1120).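 Note: probe is a biotin-tagged antibody raised against NOTCH3 rather than NOTCH3 protein; score merges spot fluorescence near 667 nm with spot signal to noise.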 Particulars: higher = more signal.
A short description of experiment [4]: probe aNOTCH2 binding on compound microarray – biochemical, small-molecule microarray, 635/667 nm fluorescence, primary screen (AID 1121).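 Note: score merges feature fluorescence read at 667 nm with its signal to noise.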 To be noted: higher = more signal.
Experiment [5] has as its target Carbonic anhydrase 2 (Homo sapiens) (UniProt P00918). As to the kind of experiment: compounds binding carbonic anhydrase 2 – biochemical, small-molecule microarray, Alexa647-labelled CAII, profiling panel (AID 1122). To be noted: CAII-A647 binding fluorescence, higher = more signal.
Experiment [6] can be described thus: COS7 lysate on small-molecule microarray, probe aHis, 635 nm (AID 1123).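 Note: z-score combines 667nm fluorescence intensity with signal-to-noise per printed compound spot.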 Particulars: COS7 cell lysate, fluorescence, higher = more signal.
A short description of experiment [7]: probe aLAP1 signal on lysate-treated microarray – cell lysate, small-molecule microarray, COS7 lysate, primary screen (AID 1124).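 Note: lysate comes from COS7 cells expressing LAP1 and is applied at 0.3 µg/mL; score merges spot fluorescence near 667 nm with signal-to-noise over triplicate slides.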 To be noted: probe aLAP1, fluorescence, higher = more signal.
The test system of experiment [8] is Sam68 (KHDRBS1). As to the kind of experiment: compounds binding KHDRBS1 protein – biochemical, small-molecule microarray, 635 nm fluorescence, primary screen (AID 1125).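 Note: score merges 667 nm channel intensity with signal to noise over triplicate slides.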 Particulars: higher = more signal.
The test system of experiment [9] is Chordin-like protein 2 (CHRDL2). In words: compounds binding chordin-like 2 – biochemical, small-molecule microarray, 635 nm fluorescence, primary screen (AID 1126).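 Note: printed compound slides probed with Chrdl2 protein at 4 µg/mL for 1 h at 4 C; score merges 667 nm emission intensity with signal to noise over three replicate slides.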 Particulars: fluorescence 635 nm, higher = more signal.
The target of experiment [10] is Concanavalin-A (Canavalia ensiformis) (UniProt P02866). In words: compounds binding concanavalin A lectin – biochemical, small-molecule microarray, Alexa647 label, 635 nm, artefact control for SMM control protein annotation, primary screen (AID 1127).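 Note: z combines 667 nm emission intensity with signal-to-noise across three replicate slides.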 To be noted: ConA-A647 binding fluorescence, higher = more signal.
Concanavalin-A (Canavalia ensiformis), sequence (P02866 whole entry, looked up): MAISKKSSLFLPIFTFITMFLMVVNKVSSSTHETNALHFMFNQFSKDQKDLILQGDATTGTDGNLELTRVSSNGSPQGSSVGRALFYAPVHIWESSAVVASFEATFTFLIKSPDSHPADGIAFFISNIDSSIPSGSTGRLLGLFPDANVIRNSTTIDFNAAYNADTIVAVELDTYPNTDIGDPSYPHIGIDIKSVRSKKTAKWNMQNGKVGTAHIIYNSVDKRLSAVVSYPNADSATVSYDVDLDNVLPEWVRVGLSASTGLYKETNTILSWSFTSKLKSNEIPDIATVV
A short description of experiment [11]: compounds binding Alexa647 anti-His antibody – biochemical, small-molecule microarray, 635 nm fluorescence, artefact control for SMM control protein annotation, primary screen (AID 1128).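 Note: score merges feature fluorescence with signal-to-noise for each printed compound spot.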 Particulars: higher = more signal.
Experiment [12] deals with Human papillomavirus type 1a E7 protein (residues 1-88). As to the kind of experiment: HPV1a E7 small-molecule binders, primary screen, biochemical, small-molecule microarray, residues 1-88, 635 nm (AID 1129). To be noted: small-molecule microarray binding, fluorescence 635 nm; higher = more signal.
The target of experiment [13] is Focal adhesion kinase 1 (Homo sapiens) (UniProt Q05397). As to the kind of experiment: PTK2 protein binding on printed compound slides – biochemical, small-molecule microarray, 635/667 nm fluorescence, BSA, DTT, primary screen (AID 1130).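 Note: composite of spot emission at 667 nm and signal to noise over triplicate slides.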 Particulars: 635 nm fluorescence, higher = more signal.
Focal adhesion kinase 1 (Homo sapiens), sequence (Q05397 whole entry, looked up): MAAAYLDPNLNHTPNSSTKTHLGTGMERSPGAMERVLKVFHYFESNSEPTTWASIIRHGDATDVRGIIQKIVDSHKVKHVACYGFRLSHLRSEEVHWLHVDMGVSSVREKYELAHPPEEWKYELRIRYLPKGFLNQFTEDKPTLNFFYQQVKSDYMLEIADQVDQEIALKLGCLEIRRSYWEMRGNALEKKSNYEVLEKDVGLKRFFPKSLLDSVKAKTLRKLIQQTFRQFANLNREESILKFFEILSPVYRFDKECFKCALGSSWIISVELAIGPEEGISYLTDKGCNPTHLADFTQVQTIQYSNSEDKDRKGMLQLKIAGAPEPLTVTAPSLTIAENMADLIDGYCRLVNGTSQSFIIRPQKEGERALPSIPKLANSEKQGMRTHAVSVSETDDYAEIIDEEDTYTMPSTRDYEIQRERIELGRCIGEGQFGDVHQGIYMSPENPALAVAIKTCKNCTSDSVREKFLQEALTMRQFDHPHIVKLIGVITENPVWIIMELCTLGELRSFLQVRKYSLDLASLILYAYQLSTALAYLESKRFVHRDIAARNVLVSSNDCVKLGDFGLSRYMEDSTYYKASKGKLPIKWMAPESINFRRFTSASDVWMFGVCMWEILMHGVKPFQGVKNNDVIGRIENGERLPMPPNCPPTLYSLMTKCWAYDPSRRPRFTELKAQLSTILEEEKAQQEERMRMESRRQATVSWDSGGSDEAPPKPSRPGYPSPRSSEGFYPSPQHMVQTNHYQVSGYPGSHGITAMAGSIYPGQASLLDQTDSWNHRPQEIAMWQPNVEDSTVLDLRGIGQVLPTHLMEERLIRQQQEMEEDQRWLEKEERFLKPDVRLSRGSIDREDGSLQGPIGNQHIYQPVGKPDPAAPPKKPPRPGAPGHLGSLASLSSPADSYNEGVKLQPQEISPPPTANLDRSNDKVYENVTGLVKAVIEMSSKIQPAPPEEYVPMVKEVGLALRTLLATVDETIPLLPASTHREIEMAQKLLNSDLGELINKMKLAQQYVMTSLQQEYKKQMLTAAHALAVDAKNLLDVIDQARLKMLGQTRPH
For experiment [14], the system named is Fibrinogen (Alexa647-labelled). In words: Alexa647-fibrinogen binding to printed small molecules – biochemical, small-molecule microarray, 635/667 nm fluorescence, artefact control for SMM control-protein annotation, profiling panel (AID 1131).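 Note: z-score merges 667 nm fluorescence with per-spot signal-to-noise over triplicate slides.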 Particulars: fibrinogen-A647 binding fluorescence, higher = more signal.
Experiment [15] deals with Follistatin (Homo sapiens) (UniProt P19883). In words: FST protein binding to printed compounds – biochemical, small-molecule microarray, 635/667 nm fluorescence, primary screen (AID 1132). Particulars: 635 nm fluorescence, higher = more signal.
Follistatin (Homo sapiens), sequence (P19883 whole entry, looked up): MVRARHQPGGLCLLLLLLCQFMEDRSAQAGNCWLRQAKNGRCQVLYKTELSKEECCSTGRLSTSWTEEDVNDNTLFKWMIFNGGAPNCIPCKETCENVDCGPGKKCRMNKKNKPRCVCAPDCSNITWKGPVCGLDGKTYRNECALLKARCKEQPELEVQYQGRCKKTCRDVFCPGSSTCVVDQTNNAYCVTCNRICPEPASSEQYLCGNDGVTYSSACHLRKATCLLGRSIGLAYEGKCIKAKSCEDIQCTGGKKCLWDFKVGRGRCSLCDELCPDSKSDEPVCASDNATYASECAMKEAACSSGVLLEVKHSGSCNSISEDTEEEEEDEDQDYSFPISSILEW
Experiment [16] has as its target Fibroblast growth factor 2 (Homo sapiens) (UniProt P09038). As to the kind of experiment: basic fibroblast growth factor binding to printed compounds – biochemical, small-molecule microarray, 635/667 nm fluorescence, primary screen (AID 1133). To be noted: FGF2, fluorescence 635/667, higher = more signal.
The nature of experiment [17]: JC-1 mitochondrial potential readout, lung cancer cells – cell-based, A549, JC-1 fluorescence, basal, 24 h, 100 nL, profiling panel (AID 1138).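 Note: A549 lung adenocarcinoma cells under basal conditions with no added stimulus; test concentration not given here.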 To be noted: higher = more signal.
In experiment [18] the test system is Lefty1. As to the kind of experiment: Lefty1 protein binding to printed compounds – biochemical, small-molecule microarray, 635/667 nm fluorescence, primary screen (AID 1139). To be noted: fluorescence 635/667, higher = more signal.
The test system of experiment [19] is wheat germ agglutinin (Triticum aestivum), Alexa647-labelled. As to the kind of experiment: Alexa647-WGA lectin binding to printed small molecules – biochemical, small-molecule microarray, 635/667 nm fluorescence, artefact control for SMM control-protein annotation, profiling panel (AID 1140).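 Note: score merges 667 nm feature emission with signal to noise over triplicate slides.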 To be noted: WGA-A647 binding, 635 nm fluorescence, higher = more signal.

In experiment [20] the target is Luciferin 4-monooxygenase (Photinus pyralis) (UniProt P08659). As to the kind of experiment: inhibition of purified Photinus pyralis luciferase – biochemical, luminescence, purified enzyme, 2006 set, primary screen (AID 1141).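 Note: cell-free assay with purified firefly luciferase at 100 ng per well in PBS; test concentration not given here.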 To be noted: purified firefly luciferase, SteadyGlo luminescence, 30 min; higher = more signal, called active from +8 up or from −8 down.
Luciferin 4-monooxygenase (Photinus pyralis), sequence (P08659 whole entry, looked up): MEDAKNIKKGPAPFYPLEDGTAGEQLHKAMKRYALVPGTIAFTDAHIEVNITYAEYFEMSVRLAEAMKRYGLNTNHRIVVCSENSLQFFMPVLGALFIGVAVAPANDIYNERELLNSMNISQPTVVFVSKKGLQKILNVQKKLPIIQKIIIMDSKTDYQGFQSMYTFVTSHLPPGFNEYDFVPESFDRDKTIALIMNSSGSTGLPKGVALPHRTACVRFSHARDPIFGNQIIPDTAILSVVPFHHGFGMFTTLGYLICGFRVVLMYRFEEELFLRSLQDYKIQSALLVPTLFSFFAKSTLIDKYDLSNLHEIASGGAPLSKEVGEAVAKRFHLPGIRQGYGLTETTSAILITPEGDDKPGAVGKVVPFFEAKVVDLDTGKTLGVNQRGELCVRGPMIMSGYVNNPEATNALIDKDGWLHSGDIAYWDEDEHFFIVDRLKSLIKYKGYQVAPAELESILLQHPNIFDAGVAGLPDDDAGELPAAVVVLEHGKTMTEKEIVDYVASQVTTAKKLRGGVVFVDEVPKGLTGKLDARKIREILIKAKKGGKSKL

Active and inactive are the calls of the source.

Fibroblast growth factor 2 (Homo sapiens), sequence (P09038 whole entry, looked up): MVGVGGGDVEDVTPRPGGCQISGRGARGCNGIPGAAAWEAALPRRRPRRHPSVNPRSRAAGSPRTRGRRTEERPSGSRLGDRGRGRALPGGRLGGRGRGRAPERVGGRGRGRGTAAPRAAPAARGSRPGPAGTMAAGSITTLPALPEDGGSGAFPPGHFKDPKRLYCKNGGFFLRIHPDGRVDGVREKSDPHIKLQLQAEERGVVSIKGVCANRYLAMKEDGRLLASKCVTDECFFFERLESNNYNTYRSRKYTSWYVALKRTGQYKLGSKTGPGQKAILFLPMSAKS

Turning to `CO[C@H]1COC(=O)[C@H](CCSC)NC(=O)CC=C[C@@H](C)COC(=O)[C@@H](OCc2ccccc2)C=C[C@@H]1C`, the composite z-score was -1.35 in [1]; -0.0914 in experiment [3]; -0.102 in [4]; -0.498 in experiment [5]; -0.345 in [6]; -0.0638 in [7]. Further, the composite z-score in experiment [8] was 0.51; in experiment [9], 1.51; in experiment [10] it was -0.623; in experiment [11], -0.155; in experiment [12] it was -0.762; in [13], -0.36. The composite z-score in [14] was -1.22; in experiment [15] it was 1.18; in [16] it was 1.46; in experiment [18] it was 1.63; in experiment [19] it was -1.02. Further, the composite Z-score in [2] was -0.273 (inactive). For the same compound, the z-score in [17] was 0.676; in experiment [20], -1.12 (inactive).

As for `CN(C)CCCC[C@@H]1NC(=O)[C@@H]2C[C@H](C(=O)O)[C@H](c3ccc(O)cc3)N2C1=O`, the composite z-score in experiment [1] is -1.07; in experiment [3], 0.237; in [4] it was -0.117; in experiment [5], 0.398; in experiment [6], 0.917; in [7], 0.324. The composite z-score is 0.916 in experiment [8]; 0.917 in experiment [9]; 1.12 in [10]; 1.34 in experiment [11]; 0.704 in experiment [12]; 0.324 in [13]. The composite z-score stood at 0.166 in experiment [14]; 1.37 in experiment [15]; 1.35 in [16]; 1.64 in experiment [18]; 0.176 in experiment [19]. The composite Z-score in experiment [2] is 0.361 (inactive). The z-score in experiment [17] is -0.0467; in experiment [20], -0.486 (inactive).

As for `O=C1c2ccccc2[C@](Cc2ccccc2I)(C(=O)O)[C@H](c2ccc(CO)cc2)N1C1CCCCC1`, the composite z-score is 0.823 in experiment [1]; 0.447 in [3]; -0.0708 in experiment [4]; 0.739 in experiment [5]; 3.57 in [6]; 0.589 in [7]. Further, the composite z-score in experiment [8] is 1.3; in experiment [9], -0.423; in experiment [10] it was 1.21; in experiment [11] it was 1.52; in experiment [12] it was 1.24; in [13], 0.398. The composite z-score in experiment [14] was found to be 0.801; in experiment [15], 1.33; in [16], 1.06; in [18] it was 0.4; in experiment [19], 1.13. Besides, the composite Z-score in experiment [2] is 0.222 (inactive). Further, the figures for the z-score in [17] and in experiment [20] were -0.254 and -0.757 (inactive), respectively.

`C=CC[C@@]1(C(=O)N2CCOCC2)N=C(c2ccc(OCCCO)cc2)O[C@@H]1c1ccccc1`: the composite z-score in experiment [1] was 0.18; in experiment [3] it was -0.223; in experiment [4] it was -0.327; in experiment [5], 0.716; in experiment [6], 2.17; in experiment [7], -0.108. Further, the composite z-score in [8] was -0.157; in experiment [9] it was -0.796; in experiment [10], -0.226; in [11], 0.805; in experiment [12], 1.19; in experiment [13], 1.57. Also, the composite z-score was -0.0135 in experiment [14]; -0.338 in experiment [15]; -0.355 in [16]; -1.02 in [18]; 0.868 in experiment [19]. The composite Z-score in experiment [2] is 0.0379 (inactive). The z-score is 1.89 in experiment [17] and -0.871 (inactive) in [20].

In the case of `CCCNC(=O)[C@@H]1c2ccccc2C(=O)N(Cc2cc(F)cc(C(F)(F)F)c2)[C@H]1c1ccc(CO)cc1`, the composite z-score in experiment [1] was -0.0179; in experiment [3], 0.193; in experiment [4] it was 0.171; in experiment [5] it was 0.584; in experiment [6] it was 2.2; in experiment [7], -0.273. Also, the composite z-score in experiment [8] amounted to 1.3; in experiment [9], 0.341; in experiment [10], 1.14; in [11], 2.1; in experiment [12], 1.14; in [13] it was 0.674. Moreover, the composite z-score was 0.62 in experiment [14]; 1.41 in experiment [15]; 0.587 in experiment [16]; 1.58 in [18]; 0.628 in [19]. The composite Z-score in experiment [2] was 0.457 (inactive). For the same compound, the z-score in [17] is 1.74; in experiment [20], -0.747 (inactive).

Consider `COC(=O)C1=CC(c2ccc(CO)cc2)=CC(c2cccs2)N(Cc2cccc(OC(F)(F)F)c2)C=C1C(=O)OC` (stereo not given), for which the composite z-score in experiment [1] was 1.09; in [3] it was 0.0979; in experiment [4], -0.101; in experiment [5], 0.671; in [6], 2.76; in experiment [7] it was 0.641. The composite z-score in experiment [8] is 1.34; in experiment [9], -0.602; in experiment [10] it was 1.18; in [11], 2.15; in experiment [12], 1.23; in experiment [13], 0.409. Also, the composite z-score in experiment [14] is 0.97; in [15], 0.289; in experiment [16] it was -0.316; in experiment [18] it was 0.0703; in experiment [19], 1.4. In addition, the composite Z-score in [2] was 0.639 (inactive). In addition, the z-score in experiment [17] is 1.49; in experiment [20] it was -0.926 (inactive).

Regarding `O=C1OCC=C[C@H]2OC34C=CCN(Cc5ccccc5)C(=O)[C@H]3N(CCO)C(=O)[C@@H]4[C@@H]12` (stereo not given in full), the composite z-score in experiment [1] was 0.661; in [3] it was -0.248; in experiment [4] it was -0.177; in experiment [5], 0.824; in experiment [6], 0.666; in experiment [7], -0.0963. The composite z-score was -0.72 in experiment [8]; -1.82 in [9]; -0.403 in experiment [10]; -0.29 in [11]; -0.766 in experiment [12]; -0.248 in [13]. The composite z-score is -1.04 in experiment [14]; -0.0764 in experiment [15]; -1.24 in [16]; 0.0323 in experiment [18]; -0.0943 in experiment [19]. Besides, in experiment [2], the composite Z-score is 0.383 (inactive). The z-score in experiment [17] was -0.0233; in experiment [20] it was -3.69 (inactive).

On to `Cc1ccc(S[C@]2(C(=O)NCCN3CCOCC3)CC(=O)N(C3Cc4ccccc4C3)[C@@H]2c2ccc(CO)cc2I)cc1`, for which the composite z-score in [1] was 0.545; in experiment [3], -0.0903; in [4], 0.116; in experiment [5], 0.576; in [6], 1.42; in experiment [7], 0.39. Also, the composite z-score in experiment [8] was 0.458; in experiment [9], -2.56; in experiment [10], -0.587; in experiment [11], 0.0031; in [12], -0.521; in experiment [13] it was 0.355. The composite z-score in experiment [14] was 0.0025; in experiment [15] it was -1.23; in [16] it was -1.41; in experiment [18] it was -1.21; in experiment [19], 1.01. Further, the composite Z-score in experiment [2] was 2.61 (inactive). The z-score in experiment [17] is 1.3; in experiment [20], -0.83 (inactive).

In the case of `C=CCNC(=O)[C@H]1[C@@H]2C(=O)O[C@@H](c3ccccc3)[C@@H](c3ccccc3)N2[C@@H](c2ccccc2OCCO)[C@]12C(=O)N(C(=O)OCCOC)c1ccc(C#CCC(C(=O)OC)C(=O)OC)cc12`, the composite z-score is 0.255 in experiment [1]; -0.0448 in experiment [3]; -0.0829 in [4]; 0.634 in experiment [5]; 2.13 in experiment [6]; 0.689 in experiment [7]. Besides, the composite z-score was 1.3 in experiment [8]; -0.052 in experiment [9]; 1.12 in [10]; 2.1 in [11]; 1.2 in experiment [12]; 0.751 in experiment [13]. Also, the composite z-score came out at 0.709 in [14]; 1.24 in experiment [15]; 1.06 in [16]; 0.779 in [18]; 1.08 in experiment [19]. Further, the composite Z-score in experiment [2] was 1.06 (inactive). Also, the results for the z-score in [17] and in experiment [20] were -1.18 and -0.509 (inactive), respectively.
